Assay outcomes (PubChem BioAssay)
An excerpt weighted towards active compounds, which were near 3.4% of everything screened.
HGIII-sPLA2 inh = Blocks human group III sPLA2 activity; Q9NZ20; QFRET BODIPY PC-A2 liposome hydrolysis, fluorescence; inhibition, % at 12.2 µM; 370,000 compounds, 0.56% hits;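 active = inhibition above mean plus 3 SD of compounds lying within the high and low control bounds, cut at about 19% in these data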
Target sequence (Q9NZ20 whole entry, looked up): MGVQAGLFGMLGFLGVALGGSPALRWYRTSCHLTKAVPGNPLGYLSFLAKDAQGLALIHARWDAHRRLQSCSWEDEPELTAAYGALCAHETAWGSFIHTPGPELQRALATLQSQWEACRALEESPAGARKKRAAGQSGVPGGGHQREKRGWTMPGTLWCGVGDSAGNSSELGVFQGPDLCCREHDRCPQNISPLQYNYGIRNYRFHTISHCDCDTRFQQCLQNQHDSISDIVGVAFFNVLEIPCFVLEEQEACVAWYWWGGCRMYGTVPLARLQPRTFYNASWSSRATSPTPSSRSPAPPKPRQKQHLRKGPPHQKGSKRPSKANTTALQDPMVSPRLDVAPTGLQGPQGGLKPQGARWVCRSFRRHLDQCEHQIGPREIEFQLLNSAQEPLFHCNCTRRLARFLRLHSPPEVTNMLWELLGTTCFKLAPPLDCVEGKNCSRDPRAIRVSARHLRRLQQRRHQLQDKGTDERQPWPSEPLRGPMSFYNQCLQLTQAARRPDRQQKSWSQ
ADAM10 inh = ADAM10 inhibition, QFRET primary screen. inhibition, % at 7 µM. O14672. 370,000 compounds, 0.62% hits. recombinant ADAM10, EDANS/DABCYL FRET peptide cleavage, 3 h. AID 720582;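 active = inhibition above a per-campaign cutoff equal to the mean of compounds falling between control-based bounds plus 3 SD, cut at about 20% in these data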
ADAM17 inh = inhibitors of human ADAM17; P78536; recombinant ADAM17, EDANS/DABCYL FRET peptide cleavage; inhibition, % at 6.95 µM; 370,000 compounds, 0.83% hits; AID 720648;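 active = inhibition above the mean of compounds lying between control limits plus 3 SD, set per campaign, cut at about 8.5% in these data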
proKLK7 act = proKLK7 (human) activation, primary screen; P49862; purified proKLK7, EDANS-DABCYL substrate fluorescence; 100% is mature enzyme control, 0% vehicle; activation, % at 7 µM; 370,000 compounds, 0.9% hits;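 active = activation above the mean of all tested compounds plus 3 SD, computed per campaign excluding outliers beyond control limits, cut at about 13% in these data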
CendR NRP1 mod = modulators of CendR peptide binding to human neuropilin-1; 360,000 compounds, 0.85% hits; FAM-RPARPAR peptide binding to NRP-1, fluorescence polarization; O14786; inhibition, % at 25 µM; AID 602438;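 active = inhibition or corrected inhibition above about 18%, plus a signal ratio from 0.5 to 1.5, limit read from the data, passing the limit was not always enough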
hGIII sPLA2 conf = human GIII-sPLA2 inhibition, confirmation; 2,000 compounds, 34% hits; recombinant hGIII-sPLA2, BODIPY PC-A2 QFRET fluorescence; AID 743280; shares compounds with HGIII-sPLA2 inh; inhibition, % at 12.2 µM;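 active = mean inhibition across triplicates above the hit cutoff set in the earlier primary screen, cut at about 19% in these data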
BODIPY interf = 535nm fluorescence interference, HGIII-sPLA2 counter-screen | BODIPY FL product fluorescence interference, QFRET | 2,000 compounds, 8.5% hits | inhibition, % at 12.2 µM | shares compounds with HGIII-sPLA2 inh;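 active = average inhibition above the solvent-only control mean plus 3 SD, cut at about 6% in these data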
535nm interf DR = 535nm optical interference dose response, HGIII-sPLA2 counter-screen | shares compounds with HGIII-sPLA2 inh | BODIPY FL product fluorescence interference, cell-free | IC50, µM | 240 tested, under 10 active | AID 743455;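 active = IC50 at or below 10 µM; inactive = IC50 above 10 µM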
Each line names hits and unclear results; the compound was inactive in the other large screens (follow-up assays come after a bar, where shown).

CCOC(=O)[C@H]1[C@H]2COc3cc(OC)ccc3[C@@H]2N2C(=O)c3ccc(C)cc3NC(=O)[C@@]12C	HGIII-sPLA2 inh 25 | hGIII sPLA2 conf inactive | BODIPY interf inactive
CCc1ccc(NC(=O)NNC(=O)c2ccc3ccccc3c2O)cc1	HGIII-sPLA2 inh 32 | hGIII sPLA2 conf 25 | BODIPY interf inactive
Cc1cccc(NC(=S)NNC(=O)c2csc(C)c2)c1	HGIII-sPLA2 inh 27 | hGIII sPLA2 conf 38 | BODIPY interf inactive | 535nm interf DR inactive
COc1ccc(S[C@]2(C(=O)N3CCOCC3)CC(=O)N(P(=O)(OC)OC)[C@@H]2c2ccc(OC)cc2)cc1	none (no result: CendR NRP1 mod)
COC(=O)[C@]12C[C@H](CC(=O)NCc3ccc(OC)c(OC)c3)C(=O)N(Cc3ccco3)C1=C[C@H](C(C)(C)C)O[C@@H]2C	none (no result: CendR NRP1 mod)
COc1ccc2c(=O)c(-c3ccccc3C)c(C)oc2c1	none
N#Cc1cccc(NC(=O)OCCCN2CCC3(CCCCC3)C2=O)c1	none (no result: CendR NRP1 mod)
COCCNc1nc(NCc2cnc(C)cn2)c2sccc2n1	HGIII-sPLA2 inh 22 | hGIII sPLA2 conf inactive | BODIPY interf inactive
COc1cccc(OCCn2cccc2/C=C2/C(=N)N3OC(C)=CC3=NC2=O)c1	none
C=C(C)COc1ccc2c(C)c(CC(=O)N3C[C@H]4C[C@@H](C3)c3cccc(=O)n3C4)c(=O)oc2c1	none
Cc1ccc2nc(-c3ccc(SCC(=O)N4CCc5ccccc54)nc3)[nH]c2c1	none
Cn1c(=O)c(=O)n(C)c2cc(S(=O)(=O)N3CCN(Cc4ccc5c(c4)OCO5)CC3)ccc21	none (no result: CendR NRP1 mod)
Cc1cc(C)nc(Sc2ccc([N+](=O)[O-])cc2[N+](=O)[O-])n1	HGIII-sPLA2 inh 20.3 | hGIII sPLA2 conf inactive | BODIPY interf inactive
CC1(c2nnnn2C2CCCCC2)CSCC(=O)N1CCc1ccc(O)cc1 (centres undefined)	none (no result: CendR NRP1 mod)
O=C1c2ccccc2CN1CCSC(=S)N1CCOCC1	HGIII-sPLA2 inh 21 | hGIII sPLA2 conf inactive | BODIPY interf inactive
COc1cc(OC)c(C2Nc3cccc4cccc(c34)N2)c(OC)c1	HGIII-sPLA2 inh 22 | hGIII sPLA2 conf 37 | BODIPY interf inactive | 535nm interf DR inactive
Cc1c(-n2cc(C(=O)c3cc(F)ccc3O)cc(C#N)c2=O)c(=O)n(-c2ccccc2)n1C	none
CCCC1CCC2(CCC(=O)N2CCOC)CC1 (centres undefined)	none (no result: CendR NRP1 mod)
COc1ccc(CCNC(=O)c2c(N)[nH]c(C(=O)c3ccccc3)c2-c2ccc(N(C)C)cc2)cc1	none (no result: proKLK7 act, CendR NRP1 mod)
O=C(NC1CCCc2c1cnn2-c1ccc(F)cc1F)c1cccs1 (centres undefined)	none (no result: proKLK7 act, CendR NRP1 mod)
COc1ccc(-n2c(SCC(=O)Nc3ccc(S(=O)(=O)Nc4nccs4)cc3)nnc2-c2cccs2)cc1	none (no result: CendR NRP1 mod)
CCOC(=O)[C@H]1[C@H]2COc3cc(OC)ccc3[C@@H]2N2C(=O)c3cc(F)ccc3NC(=O)[C@@]12C	HGIII-sPLA2 inh 31 | hGIII sPLA2 conf inactive | BODIPY interf inactive
S=c1[nH]nc(-c2n[nH]c3c2CCC3)n1N=Cc1ccc(OCc2ccccc2)cc1	none (no result: CendR NRP1 mod)
COc1cc(-c2cc(C(=O)Nc3cc(S(=O)(=O)N4CCOCC4)ccc3O)c3ccccc3n2)cc(OC)c1OC	none
N#Cc1c2c(c[nH]c1=O)CCN2Cc1ccccc1	HGIII-sPLA2 inh 20.0 | hGIII sPLA2 conf inactive | BODIPY interf inactive
O=C(CCc1ccccc1)N[C@H]1/C(=N/O)CCC[C@]12C(=O)N(Cc1ccccc1)c1ccccc12	none (no result: CendR NRP1 mod)
COC(=O)C1=CN(c2ccc(N3CCOCC3)cc2)C(N)=C(C#N)C1c1cccc(OC)c1OC (centres undefined)	HGIII-sPLA2 inh 20 | hGIII sPLA2 conf inactive | BODIPY interf inactive
O=C1/C(=C/c2ccccn2)SC(=S)N1Nc1ncc(C(F)(F)F)cc1Cl	HGIII-sPLA2 inh 21 | hGIII sPLA2 conf 32 | BODIPY interf inactive | 535nm interf DR inactive
Cc1cccc(/C=N/Nc2ccc3ccccc3n2)c1	HGIII-sPLA2 inh 23 | hGIII sPLA2 conf inactive | BODIPY interf inactive
COc1cc(C)c2sc3ccccc3c(=O)c2c1NCCN(C)C	HGIII-sPLA2 inh 19.7 | hGIII sPLA2 conf inactive | BODIPY interf inactive
CN(C)CCNc1ccc2nnn3c4ccc(O)cc4c(=O)c1c23	none
CCN(CC)c1ccc(NC(=O)c2ccc3c(c2)OCO3)cc1	HGIII-sPLA2 inh 20 | hGIII sPLA2 conf inactive | BODIPY interf inactive
CC1(C(=O)NS(=O)(=O)C2CC2)CCN(C(=O)c2c(F)cccc2F)C1 (centres undefined)	HGIII-sPLA2 inh 19.6 | hGIII sPLA2 conf inactive | BODIPY interf inactive
COCCNC(=O)/C(C#N)=C/c1c(N2CC(C)OC(C)C2)nc2ccccn2c1=O (centres undefined)	HGIII-sPLA2 inh 21 | hGIII sPLA2 conf inactive | BODIPY interf inactive
O=C(NC1CCCCN(Cc2cccc(Cl)c2)C1=O)c1cccc(F)c1 (centres undefined)	none (no result: CendR NRP1 mod)
COC(=O)C1=CN(Cc2ccc(OC)c(OC)c2)C=C(C(=O)OC)C1c1ccc(F)cc1	none
COc1ccc(-c2cc(C(=O)N3CCN(c4ccccc4)CC3)c3ccccc3n2)cc1	none
COc1ccc2c(c1)C1NC(=S)NC(C)(O2)C1C(=O)Nc1ccc(Cl)cc1 (centres undefined)	HGIII-sPLA2 inh 20 | hGIII sPLA2 conf inactive | BODIPY interf inactive
O=S(=O)(NNc1nccc(C(F)(F)F)n1)c1cccc(Cl)c1Cl	HGIII-sPLA2 inh 58 | hGIII sPLA2 conf 84 | BODIPY interf 88
CCc1ccc(NC(=O)NNC(=O)c2cc3ccccc3cc2O)cc1	HGIII-sPLA2 inh 27 | hGIII sPLA2 conf inactive | BODIPY interf inactive
O=C(NCc1ccco1)c1cc(-c2cccs2)nc2ccccc12	none
O=C(c1cc(F)ccc1F)N1CCCC(c2nc(-c3cccs3)no2)C1 (centres undefined)	none (no result: CendR NRP1 mod)
COC(=O)C1=NN(C(=O)c2ccccc2)C(O)(c2ccc([N+](=O)[O-])cc2)C1 (centres undefined)	HGIII-sPLA2 inh 33 | hGIII sPLA2 conf 57 | BODIPY interf 17
Cc1csc(NC(=O)c2ccc(COc3ccc(Cl)c(Cl)c3)o2)n1	none (no result: CendR NRP1 mod)
CC1(C)CC(=O)C2=C(C1)NC1=C(C(=O)c3ccccc31)C2c1ccccc1 (centres undefined)	none
O=C(NC(=S)Nc1ccc(CN2CCOCC2)cc1)c1cccc([N+](=O)[O-])c1	HGIII-sPLA2 inh 19.3 | hGIII sPLA2 conf inactive | BODIPY interf inactive
CCOC(=O)[C@@]12CN(C(=O)OC(C)(C)C)CC=C1N(Cc1ccc(OC)cc1)C(=O)[C@H]2CC(=O)NCc1cccc2ccccc12	none (no result: CendR NRP1 mod)
CCCCN(CC)S(=O)(=O)c1ccc(C(=O)N=c2sc3cc(NC(C)=O)ccc3n2C)cc1	HGIII-sPLA2 inh 20 | hGIII sPLA2 conf inactive | BODIPY interf inactive
COc1ccc2c(c1)C1NC(=S)N[C@@](C)(O2)C1C(=O)Nc1ccccc1 (some centres undefined)	HGIII-sPLA2 inh 21 | hGIII sPLA2 conf 24 | BODIPY interf inactive
CCCCC(=O)Nc1ccc(NC(=S)NC(=O)c2ccco2)cc1OC	HGIII-sPLA2 inh 31 | hGIII sPLA2 conf inactive | BODIPY interf inactive
